This is part of a sample that, as a whole, favours compounds with a hit. Of some 83,000 tested, about 20% had one in any assay.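 In brief: 96-well plates, 48 h treatment, single concentration, percent growth endpoint.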 Unmarked numbers belong to inactive results. Active and inactive are the calls of the source. How the source made its calls: active means growth percent below 10; inactive means the rest.

Eight molecules from PubChem BioAssay (NCI) can be followed below.

Among the test systems are K-562 leukemia; MALME-3M melanoma; MDA-MB-231 breast; RXF 393 renal; SF-268 CNS; SF-295 CNS; SF-539 CNS; UACC-257 melanoma; M14 melanoma; HCT-15 colon; HT29 colon; SNB-75 CNS; SNB-19 CNS; U251 CNS; PC-3 prostate; SK-MEL-5 melanoma; UACC-62 melanoma; LOX IMVI melanoma; SK-MEL-2 melanoma; SK-MEL-28 melanoma.
Assay in all cases: NCI-60 one-dose screen, 48 h (100 = growth as untreated, 0 = no growth, -100 = all killed)
What all share (details): 10 µM unless noted

`CS(=O)(=O)c1ccc(-n2cc(/C=C/C(=O)c3ccc(NC(=O)CO[N+](=O)[O-])cc3)c(-c3ccc(Cl)cc3)n2)cc1`: the growth with K-562 leukemia was 119%; in the test with MALME-3M melanoma it was 100%; with MDA-MB-231 breast it was 79.5%; with RXF 393 renal, 86.8%; in the test with SF-268 CNS, 111%; in the test with SF-295 CNS it was 91.2%. The growth is 92.7% with SF-539 CNS; 97.1% with UACC-257 melanoma; 91.6% with M14 melanoma; 96.2% in the test on HCT-15 colon; 108% in the test on HT29 colon; 111% in the test on SNB-75 CNS. Moreover, the growth with SNB-19 CNS is 84.9%; in the test on U251 CNS, 92.9%; in the test on PC-3 prostate, 96.2%; with SK-MEL-5 melanoma, 98.4%; in the test on UACC-62 melanoma it was 83.3%; in the test with LOX IMVI melanoma it was 96.9%. Besides, the growth with SK-MEL-2 melanoma is 94.9%.

As to `Cc1c(NC(=O)CSc2nc3sc4c(c3c(=O)n2-c2ccc(Cl)cc2)CCCC4)c(=O)n(-c2ccccc2)n1C`, the growth in the test with K-562 leukemia was 90.2%; in the test on MALME-3M melanoma it was 102%; in the test with MDA-MB-231 breast, 93.4%; with RXF 393 renal, 104%; with SF-268 CNS it was 80.3%; in the test on SF-295 CNS, 95.5%. Also, the growth is 89.5% with SF-539 CNS; 102% in the test on UACC-257 melanoma; 95.2% in the test with M14 melanoma; 93.3% in the test on HCT-15 colon; 101% with HT29 colon; 72.6% with SNB-75 CNS. Further, the growth in the test with SNB-19 CNS is 79.7%; in the test with U251 CNS, 104%; with PC-3 prostate, 94.4%; with SK-MEL-5 melanoma it was 87.2%; in the test with UACC-62 melanoma, 83.1%; in the test with LOX IMVI melanoma, 89.5%. Besides, the growth is 89.2% with SK-MEL-28 melanoma and 110% in the test on SK-MEL-2 melanoma.

Consider `COc1cc(/C=C/C(=O)c2cc(OC)c(OC)c(OC)c2)ccc1Oc1nc(NCCO)nc(N2CCOCC2)n1`, for which the growth was 8.97% (active) in the test on K-562 leukemia; 29% with MALME-3M melanoma; 19.4% in the test with MDA-MB-231 breast; -25.7% (active) in the test on RXF 393 renal; 9.81% (active) in the test with SF-268 CNS; 12.6% in the test on SF-295 CNS. In addition, the growth in the test with SF-539 CNS was -5.48% (active); in the test on UACC-257 melanoma it was 47.8%; in the test on M14 melanoma it was -19.1% (active); in the test on HCT-15 colon, -9.13% (active); in the test on HT29 colon it was -21.5% (active); in the test with SNB-75 CNS, 15.2%. The growth in the test on SNB-19 CNS is 12.4%; in the test on U251 CNS it was -36.9% (active); with PC-3 prostate it was 37.7%; in the test on SK-MEL-5 melanoma, 3.03% (active); in the test with UACC-62 melanoma, -4.12% (active); in the test on SK-MEL-28 melanoma, 31.5%. In addition, in the test with SK-MEL-2 melanoma, the growth is -3.2% (active).

As to `O=C(CSc1nc2sc3c(c2c(=O)n1-c1ccc(Cl)cc1)CCCC3)NNC(=O)Nc1ccc(Cl)c(C(F)(F)F)c1`, the growth was 11.7% in the test with K-562 leukemia; 22.5% with MALME-3M melanoma; 61.2% with MDA-MB-231 breast; 70.5% in the test with RXF 393 renal; 67% with SF-268 CNS; 9.82% (active) in the test with SF-295 CNS. Also, the growth in the test with SF-539 CNS is 73.1%; in the test on UACC-257 melanoma, 46.5%; in the test on M14 melanoma, 44%; in the test with HCT-15 colon, 24.5%; in the test on HT29 colon, 6.06% (active); in the test on SNB-75 CNS, 42.1%. The growth is 50.4% in the test on SNB-19 CNS; 4.22% (active) in the test on U251 CNS; -2.4% (active) with PC-3 prostate; 34.7% in the test on SK-MEL-5 melanoma; 37.1% in the test on UACC-62 melanoma; 1.34% (active) with LOX IMVI melanoma. Also, the growth with SK-MEL-28 melanoma is 53.7%; in the test on SK-MEL-2 melanoma it was -9.26% (active).

For the molecule `C#C[C@]1(O)CC[C@H]2[C@@H]3CC=C4c5sc(Nc6ccc(Cl)cn6)nc5CC[C@]4(C)[C@H]3CC[C@@]21C`, the growth in the test on K-562 leukemia was 9.48% (active); in the test with MALME-3M melanoma it was 58.3%; with MDA-MB-231 breast, 27.2%; in the test on RXF 393 renal, -53.2% (active); with SF-268 CNS, 43.7%; in the test with SF-295 CNS it was -63% (active). The growth in the test on SF-539 CNS is -30.8% (active); with UACC-257 melanoma, -45.2% (active); in the test with M14 melanoma, 50.7%; with HCT-15 colon it was 39.7%; in the test on HT29 colon it was 47.2%; with SNB-75 CNS, -0.325% (active). Moreover, the growth in the test on SNB-19 CNS is 54.5%; in the test on U251 CNS it was 19.1%; with PC-3 prostate, 29.9%; with SK-MEL-5 melanoma it was 84%; in the test with UACC-62 melanoma, 28.3%; in the test on LOX IMVI melanoma it was 0.11% (active). Also, in the test with SK-MEL-2 melanoma, the growth was -13.4% (active).

As for `Nc1nc(N)c2c(n1)NC(c1ccc(C(F)(F)F)cc1)CC(c1ccc(Nc3nc(NCCO)nc(Nc4ccc(Cl)cc4)n3)cc1)=N2` (stereo not given), the growth in the test with K-562 leukemia was 1.08% (active); with MALME-3M melanoma it was -79% (active); in the test with MDA-MB-231 breast, -59.4% (active); with RXF 393 renal, -78.8% (active); in the test with SF-268 CNS it was -29.4% (active); in the test with SF-295 CNS, -79.5% (active). The growth with SF-539 CNS was -86.2% (active); in the test with UACC-257 melanoma, 74.1%; with M14 melanoma, -86.9% (active); with HCT-15 colon, -54.4% (active); in the test on HT29 colon, -66.6% (active); in the test on SNB-75 CNS, 35.4%. For the same molecule, the growth in the test on SNB-19 CNS is -79.1% (active); in the test with U251 CNS it was -22.3% (active); in the test on PC-3 prostate, -31.5% (active); in the test on SK-MEL-5 melanoma, -92.8% (active); in the test on UACC-62 melanoma, -41.5% (active); in the test on SK-MEL-28 melanoma, -94.6% (active). In addition, the growth with SK-MEL-2 melanoma was -80.3% (active).

As to `Fc1ccc(-c2nc(C(Cl)Cl)nc3cc(-c4ccccc4)nn23)cc1`, the growth was 11.4% in the test with K-562 leukemia; -15% (active) with MALME-3M melanoma; 11.8% in the test with MDA-MB-231 breast; -70.1% (active) with RXF 393 renal; 24% with SF-268 CNS; 6.38% (active) in the test on SF-295 CNS. The growth was 32.8% with SF-539 CNS; 1.45% (active) in the test on UACC-257 melanoma; -40.7% (active) in the test on M14 melanoma; 4.01% (active) in the test on HCT-15 colon; -9.69% (active) in the test on HT29 colon; -14.7% (active) with SNB-75 CNS. Moreover, the growth in the test on SNB-19 CNS is 3.82% (active); in the test on U251 CNS, -53.6% (active); in the test with PC-3 prostate, 31%; with SK-MEL-5 melanoma it was 57%; with UACC-62 melanoma it was 40.6%; in the test on LOX IMVI melanoma, 32.4%. Also, the growth was -13.8% (active) in the test on SK-MEL-28 melanoma and 115% with SK-MEL-2 melanoma.

For the molecule `COc1ccc(-c2csc(N/N=C/c3c(-c4ccc(S(C)(=O)=O)cc4)nc4ccccn34)n2)cc1`, the growth with K-562 leukemia is 98.5%; with MALME-3M melanoma, 118%; in the test with MDA-MB-231 breast, 107%; in the test on RXF 393 renal, 114%; with SF-268 CNS, 110%; with SF-295 CNS it was 106%. For the same molecule, the growth was 107% in the test with SF-539 CNS; 112% in the test with UACC-257 melanoma; 106% in the test on M14 melanoma; 101% with HCT-15 colon; 115% in the test with HT29 colon; 110% in the test with SNB-75 CNS. Also, the growth was 106% with SNB-19 CNS; 106% in the test with U251 CNS; 105% in the test on PC-3 prostate; 96.5% with SK-MEL-5 melanoma; 102% in the test with UACC-62 melanoma; 107% in the test with SK-MEL-28 melanoma. Moreover, the growth with SK-MEL-2 melanoma is 114%.
